Cardio protect = protects H9c2 cardiomyocytes from peroxide injury; H2O2 injury protection, ATPLite, 2 h; protection from H2O2 cell death, % at 20 µM; actives 0.63% (n = 360,000);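 active = compounds giving at least 50% protection of heart cells from peroxide-induced death in the single-dose screen, raw or plate-pattern-corrected value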;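 note: 0% = DMSO wells with peroxide and 100% = DMSO wells without peroxide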
ATG4B inh = ATG4B (human) cysteine protease inhibition | Q9Y4P1 | ATG4B cleavage of LC3-PLA2, NBD-HPC fluorescence, 1 h | inhibition, % at 8.33 µM | actives 0.51% (n = 340,000) | AID 504462; in the data active = inhibition above about 40%
Target sequence (Q9Y4P1 whole entry, looked up): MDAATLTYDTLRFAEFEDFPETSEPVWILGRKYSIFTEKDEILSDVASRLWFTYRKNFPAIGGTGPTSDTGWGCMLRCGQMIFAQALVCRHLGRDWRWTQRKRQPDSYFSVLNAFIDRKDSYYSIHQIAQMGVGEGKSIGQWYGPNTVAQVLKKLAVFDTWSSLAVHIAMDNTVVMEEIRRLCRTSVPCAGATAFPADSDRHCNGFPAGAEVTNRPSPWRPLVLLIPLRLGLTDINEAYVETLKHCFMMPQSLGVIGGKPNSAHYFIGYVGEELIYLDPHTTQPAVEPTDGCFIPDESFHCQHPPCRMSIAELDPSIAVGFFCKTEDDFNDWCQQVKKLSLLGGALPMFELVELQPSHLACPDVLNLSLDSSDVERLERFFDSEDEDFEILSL
PP1 counter = blocks human PP1-alpha phosphatase, a PP5 counter-screen. purified PP1alpha, OMFP fluorescence. inhibition, % at 6.7 µM. P62136. AID 2235. actives 0.9% (n = 320,000);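 active = inhibition above the mean inhibition of all tested compounds plus 3 SD, computed separately for each screening campaign, cut at about 15% in these data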
PP5 primary = inhibitors of human protein phosphatase 5 (PP5) | purified PP5c, OMFP substrate fluorescence | inhibition, % at 6.7 µM | actives 0.18% (n = 320,000);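 active = inhibition above the campaign's mean inhibition across all tested compounds plus 3 SD, cut at about 9.5% in these data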;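 note: 0% = DMSO only and 100% = 100 µM cantharidin control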
PP1 confirm = confirmation of human PP1 phosphatase inhibitors; shares compounds with PP1 counter; purified PP1alpha, OMFP substrate fluorescence; inhibition, % at 6.7 µM; actives 52% (n = 1,900); AID 2358;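 active = mean PP1 inhibition above a set limit taken from the earlier primary screen, cut at about 15% in these data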
PP5 inh counter = PP5 phosphatase inhibition, counter-screen for PP1 inhibitors. purified PP5c, OMFP fluorescence. shares compounds with PP1 counter. inhibition, % at 6.7 µM. actives 4% (n = 1,900). AID 2360;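 active = mean PP5 inhibition over triplicate wells above about 9.5% taken from the earlier PP1 screen, limit read from the data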
Starred values were filed as active, the others as inactive; . = not tested or not shown; ! = a repeat was not active. This is a sample that favours compounds with a hit; in the whole collection about 1.9% have one here.

SMILES	Cardio protect	ATG4B inh	PP1 counter	PP5 primary	PP1 confirm	PP5 inh counter
CCC(=O)N1C(C(=O)O)CSC1c1ccc(OC)cc1 (centres undefined)	-2	4	31*	-1	-2	-4
C=CCSc1nnc2c(n1)OC(c1cccnc1)Nc1ccccc1-2 (centres undefined)	7	-2	-2	0	.	.
Cc1ccccc1NC(=O)Cn1c(O)c(N=NC(=O)c2ccccc2O)c2ccccc21	-10	13	20*	2	24*	-5
CC(C)CSC1=NSC2=NC(=O)/C(=C\c3cccs3)C(=N)N12	-15	-1	0	2	.	.
CC(C)(C)c1cc(NCCCn2ccnc2)n2ncc(-c3ccc(Cl)cc3)c2n1	-14	23	38*	10*	39*	4
C/C(=N\NC(=O)c1nnn(-c2nonc2N)c1CN(C)c1ccccc1)c1ccccn1	47	-11	19*	3	30*	2
O=C(c1ccc(-n2cncn2)c([N+](=O)[O-])c1)N1CCN(S(=O)(=O)c2ccc(Cl)cc2)CC1	-4	6	-5	1	.	.
N#CCC(=O)N/N=C/c1cc(Br)ccc1OCc1cccc2ccccc12	-1	-15	21*	3	-1	1
CSc1nc(N(C)CCO)c2sc3nc(-c4ccco4)c4c(c3c2n1)CCC4	-2	11	30*	-1	31*	-1
CCOC(=O)N1CCC(c2cc(=O)n3[nH]c(C)c(-c4ccc(F)cc4)c3n2)CC1	6	2	19*	3	13	-1
CCN(CC)CCOc1ccc(/C(=C(/Cl)c2ccccc2)c2ccccc2)cc1	-46	4	19*!	4	-9	1
CC(=O)N1N=C(c2ccccc2OC(=O)/C=C/c2ccccc2)CC1c1ccccc1 (centres undefined)	.	0	21*	2	0	0
CC(C)[C@H](NC(=O)c1ccccc1Cl)C(=O)Nc1nc(-c2ccccn2)cs1	70*	-3	18*	3	27*	0
CCn1cc(C(=O)O)c(=O)c2cc(F)c(N3CCN(C(=O)Nc4ccccc4)CC3)cc21	7	1	18*	1	12	-2
Nc1ccc2nc(-c3ccccc3)[nH]c2c1	6	-5	-1	-1	.	.
O=C(Cc1csc(NC(=O)Nc2ccc(Cl)cc2)n1)NC1CCCC1	-15	-3	24*	4	19*	-3
Cc1nn(CC(=O)Nc2ccc3c(c2)nc2n3CCN(C3CCCCC3)C2)c(=O)c2ccccc12	-4	0	20*	3	6	0
C=CCn1cc(C(=O)N2CCN(c3ccccc3)CC2)c(=O)c2cc(S(=O)(=O)N3CCCC3)ccc21	1	3	-3	3	.	.
O=C1CCC(C(=O)N2CCCCCC2)CN1Cc1cccc(C(F)(F)F)c1 (centres undefined)	-1	-7	-3	0	.	.
CCN(Cc1ccccc1)C(c1cccc(C#N)c1)c1nnnn1C(C)(C)C (centres undefined)	-4	8	-1	7	.	.
Cc1ccccc1/C=C/c1nc2ccccc2c(=O)[nH]1	8	-7	20*	0	18*	-2
Cc1nn(C2CCS(=O)(=O)C2)c(C)c1CN(C)C(=O)c1ccc(Cl)cc1 (centres undefined)	-5	2	0	4	.	.
O=C(CCCN1C(=O)c2cccc3cccc(c23)C1=O)N1CCN(c2ccccc2)CC1	5	-9	1	3	.	.
O=C(Oc1ccc(/C=N/Nc2ccccc2)cc1)c1ccccc1	-1	8	21*	2	8	-3
O=C(Nc1ccc(N2CCCC2)cc1)c1ccc2ccccc2c1	1	-7	21*	2	0	-5
SMILES	Cardio protect	ATG4B inh	PP1 counter	PP5 primary	PP1 confirm	PP5 inh counter
NC(=O)c1nc(-c2ccccc2)c(-c2ccccc2)[nH]c1=O	5	-8	20*	0	16*	-4
CCOc1ccc(C(=O)Nc2cccc(C(=O)O)c2)cc1Cl	-15	17	-1	1	.	.
COc1ccc2[nH]c3c(c2c1)CCn1c-3nc2ccccc2c1=O	-14	-4	26*	1	22*	-5
O=C(N/N=C/c1ccccn1)c1cc(-c2cccc3ccccc23)n[nH]1	56*	8	19*	1	27*	3
COC(=O)C1=C(CSc2nc3c(cc2C#N)CN(C)CC3)OC(N)=C(C#N)C1c1ccccc1F (centres undefined)	15	-3	18*	3	5	4
COc1ccc(CCNC(=O)C(C)n2nc(C)c3c(C)n(-c4ccc(C)cc4)nc3c2=O)c(OC)c1 (centres undefined)	-7	-5	-2	1	.	.
CN1C=CC(=O)[C@@H](OC(=O)Nc2ccc(Br)cc2)[C@H]1c1ccccc1Br	3	-14	.	.	.	.
O=C(COc1ccccc1)Nc1nnc(-c2ccco2)o1	0	2	-1	-1	.	.
c1ccc(-c2nccc(-c3ccc(-n4cnc5ccccc54)cc3)n2)cc1	2	-12	18*	3	25*	0
Cc1cccc(N2CCN(C(=O)Cc3ccc(-n4c(=O)[nH]c5ccsc5c4=O)cc3)CC2)c1C	5	-4	3	1	.	.
COc1ccc(O)c(C(=O)c2cc(SCC(=O)O)c3nc4sc5c(c4c(=O)n3c2)CCCC5)c1	-5	2	29*	2	19*	-3
CCC(C(=O)NC1CCCCCC1)n1nc(C)c2c(C)n(-c3ccccc3)nc2c1=O (centres undefined)	-4	7	2	3	.	.
Cc1cccc(C)c1NC(=O)CN(C)C(=O)c1ccc2c(=O)n3c(nc2c1)CCC3	5	8	-1	-2	.	.
Cc1cccc(-n2nnnc2SCC(=O)Nc2cccc(S(N)(=O)=O)c2)c1	-4	-11	-4	-2	.	.
CC(NC(=O)CNC(=O)c1cccs1)c1cccc(C(F)(F)F)c1 (centres undefined)	2	1	.	.	.	.
C/C(=N\NC(=O)c1ccc(O)cc1)c1cccc(NC(=O)c2ccc(Cl)cc2)c1	-9	-12	3	5	.	.
Cc1ccc(S(=O)(=O)c2cc3c(=O)n4ccccc4nc3n(Cc3ccco3)c2=N)cc1	4	-4	21*	3	5	1
CN(C)c1ccc(NC(=O)Nc2ccc3c(c2)c(=O)n(C)n3Cc2ccc(Cl)cc2)cc1	-23	.	.	.	.	.
O=C(CN1CCN(c2ccc(O)cc2)CC1)Nc1ccc(S(=O)(=O)N2CCCC2)cc1	7	-3	.	.	.	.
O=C(COc1ccc([N+](=O)[O-])cc1)Nc1nc(-c2ccccn2)cs1	71*	-11	41*	1	37*	0
COc1cccc(C(=O)Nn2c(-c3cccs3)nc3ccccc3c2=O)c1OC	13	-11	-3	3	.	.
Cc1c(/C=N/n2cnnc2)c2ccccc2n1CCOc1ccc(Cl)cc1	-7	0	29*	4	4	-3
CCCCC(=O)NC(c1cccs1)c1cc(Cl)c2cccnc2c1O (centres undefined)	40	2	20*	-1	24*	-4
